Hit rate of the full screen: of about 3,300 compounds, about 100 (3%) were called active. Only a sample is shown. Unmarked numbers belong to inactive results. No stated cut-off is given here; in the data, active means inhibition above about 9.5%; inactive means the rest.

The target of the experiment is 1-phosphatidylinositol 4,5-bisphosphate phosphodiesterase gamma-1 (Homo sapiens) (UniProt P19174). Nature of the experiment: human PLCG1 activity blockade – biochemical, fluorescence, counter-screen for PLC-beta3 inhibitor project (AID 743258). The following applies: purified PLC-gamma1, fluorogenic substrate, at 12.3 µM, active compounds read high. (In general: The purpose of a counterscreen is to sort out artefacts and off-target activity.)
1-phosphatidylinositol 4,5-bisphosphate phosphodiesterase gamma-1 (Homo sapiens), sequence (P19174 whole entry, looked up): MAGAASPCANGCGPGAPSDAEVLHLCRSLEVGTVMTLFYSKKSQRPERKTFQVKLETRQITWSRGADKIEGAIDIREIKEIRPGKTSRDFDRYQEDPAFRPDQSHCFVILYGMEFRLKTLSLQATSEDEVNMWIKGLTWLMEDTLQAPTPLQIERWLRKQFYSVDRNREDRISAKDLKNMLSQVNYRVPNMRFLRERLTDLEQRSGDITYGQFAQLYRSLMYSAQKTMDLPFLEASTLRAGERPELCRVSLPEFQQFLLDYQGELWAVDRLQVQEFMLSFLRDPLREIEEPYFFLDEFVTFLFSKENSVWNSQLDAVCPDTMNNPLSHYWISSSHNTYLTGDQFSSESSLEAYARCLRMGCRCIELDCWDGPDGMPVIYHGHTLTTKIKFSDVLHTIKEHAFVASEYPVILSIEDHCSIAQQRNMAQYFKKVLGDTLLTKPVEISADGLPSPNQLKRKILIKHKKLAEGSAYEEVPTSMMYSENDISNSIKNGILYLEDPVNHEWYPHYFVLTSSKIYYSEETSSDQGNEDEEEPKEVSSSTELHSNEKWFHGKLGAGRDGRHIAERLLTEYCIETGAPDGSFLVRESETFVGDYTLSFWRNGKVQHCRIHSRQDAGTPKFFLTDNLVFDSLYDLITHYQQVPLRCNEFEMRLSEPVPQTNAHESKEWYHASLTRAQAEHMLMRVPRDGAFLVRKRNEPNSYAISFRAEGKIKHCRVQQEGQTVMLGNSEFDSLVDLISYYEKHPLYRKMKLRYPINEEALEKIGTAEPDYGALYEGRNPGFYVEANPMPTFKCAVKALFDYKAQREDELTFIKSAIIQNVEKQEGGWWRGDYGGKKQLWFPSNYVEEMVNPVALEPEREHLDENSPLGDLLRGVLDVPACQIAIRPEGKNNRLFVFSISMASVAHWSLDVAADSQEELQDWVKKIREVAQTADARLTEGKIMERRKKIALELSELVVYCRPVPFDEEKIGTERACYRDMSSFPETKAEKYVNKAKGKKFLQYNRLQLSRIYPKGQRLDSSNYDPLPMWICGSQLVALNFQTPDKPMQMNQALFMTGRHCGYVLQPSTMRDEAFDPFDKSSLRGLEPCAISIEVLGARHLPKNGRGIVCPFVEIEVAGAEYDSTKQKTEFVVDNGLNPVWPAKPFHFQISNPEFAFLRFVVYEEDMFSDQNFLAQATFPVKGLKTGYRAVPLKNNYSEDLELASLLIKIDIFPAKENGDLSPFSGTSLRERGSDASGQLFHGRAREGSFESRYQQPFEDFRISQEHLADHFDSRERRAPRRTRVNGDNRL
As for `Cc1ccc(-n2ncc3c2CC(C)(C)CC3NC(=O)CCc2cnn(C)c2)cc1` (stereo not drawn), the inhibition – broadly, the change of the read-out against control, counted positive when it falls – is -2.59%.
In the case of `O=C(C[C@H]1C(=O)N(c2ccc(F)c(F)c2)C[C@@H]1Cc1ccccc1)Nc1ccccc1`, the inhibition is 2.94%.
The figure for `Nc1nnc(SCC(=O)OCc2ccc(Cl)c(Cl)c2)s1` is -3.53%.
The figure for `C[C@]12c3[nH]c4ccc(Cl)cc4c3CCN1C(=O)[C@@H](CC(=O)NCCCn1ccnc1)C[C@@H]2C(=O)N1CCOCC1` is -7.65%; for `CCOc1ccccc1NC(=O)CCN1CCN(S(=O)(=O)c2ccc(OC)cc2)CC1` it is -1.14%.
Regarding `COC(=O)CN1C(=O)C(O)=C(C(C)=O)C1c1ccc([N+](=O)[O-])cc1` (stereo not drawn), the inhibition was -0.28%.
Turning to `CS(=O)(=O)N(Cc1ccc(Cl)cc1)c1ccc(C(=O)NCCSCc2ccco2)cc1`, the inhibition was 0.35%.
As to `O=[N+]([O-])c1cc(C(F)(F)F)ccc1NN=C1CCCC1`, the inhibition was 8.96%.
Consider `Cc1ccc(S(=O)(=O)Cn2nnnc2CN2CCN(Cc3ccc4c(c3)OCO4)CC2)cc1`, for which the inhibition is 0.94%.
As for `O=c1ccc2c(-c3ccccc3S(=O)(=O)O)c3ccc(O)c(O)c3oc-2c1O`, the inhibition is 26.6% (active).
Consider `O=C(NCc1ccc(F)cc1F)[C@@H]1CCCN1C(=O)[C@@H]1CCCN1C(=O)c1cccc(Cl)c1`, for which the inhibition is -4.84%.
The figure for `COc1ccc([N+](=O)[O-])cc1N(CC(O)Cn1nnc2ccccc21)S(=O)(=O)c1ccc(C)cc1` (stereo not drawn) is -0.66%; for `O=C(C(c1ccccc1)c1ccccc1)N1CCN(CC(O)COc2ccccc2)CC1` (stereo not drawn) it is 0.93%.
Consider `CCn1c(/C=C/Nc2ccccc2)[n+](CC)c2ccc(C(=O)OCC(F)(F)F)cc21`, for which the inhibition is -14.3%.
For `N#C[C@]1(S(=O)(=O)c2ccccc2)C[C@@H]2ON=C(c3cccc(Br)c3)[C@@H]2C1`, the inhibition is -2.59%.
For `O=C(NCCCN1CCCCC1)C1CC(=O)N(CCc2ccccc2)C1` (stereo not drawn), the inhibition is 0.03%.
With `O=C(Nc1cccc([N+](=O)[O-])c1)Nn1cnnc1`, the inhibition is 0.91%.
To `COc1ccc(CCNC(=O)COC(=O)Cc2ccccc2F)cc1` belongs -5.86%.
As for `Cc1cc(NC(=O)c2ccc(F)cc2)ccc1NC(=O)c1ccco1`, the inhibition was -0.11%.
As for `COc1ccc(C(CNC(=O)c2cc(S(=O)(=O)Nc3cccc(C)c3)ccc2C)N2CCCC2)cc1` (stereo not drawn), the inhibition is -5.37%.
To `COc1ccc(C(N)c2csc(NC(=O)Nc3cccc(C(F)(F)F)c3)n2)cc1` (stereo not drawn) belongs -0.69%; to `CCOc1cccc(-c2nnc3sc(COc4ccc(OC)cc4)nn23)c1`, -4.31%.
In the case of `C[C@H](C(=O)N(C)c1ccccc1)[C@@H](O)c1ccc2ccccc2c1`, the inhibition was -5.46%.
In the case of `Cc1cc(C)c(NC(=O)CN2CCOCCOCCOCCOCC2)c(C)c1`, the inhibition was -2.06%.
On to `CCCCc1nc2ccccc2c(NC(=O)CN2CCN(C)CC2)c1CCC`, for which the inhibition was -4.07%.
Regarding `CN(C)/C=C(/C(=O)c1ccc(Cl)cc1)S(=O)(=O)c1ccccc1`, the inhibition was -4.31%.
The figure for `CC(C)(C)c1ccc(C(=O)Nc2cc(Cl)c(Br)cc2C(=O)O)cc1` is -7.48%.
In the case of `Cc1ccccc1C(=O)Nc1ccccc1Sc1ccccc1`, the inhibition is -2.19%.
`O=S(=O)(c1ccc(F)cc1)N1CCN(C(=S)NC2CCCC2)CC1`: the inhibition was -7.54%.
For the compound `COc1ccc(-c2ccc(CN3C(CC(C)C)C(=O)N(Cc4cn(CC5CCCCC5)nn4)CCS3(=O)=O)cc2)cc1` (stereo not drawn), the inhibition was 0.15%.
As to `O=C1/C(=C\c2ccsc2)NC(=S)N1c1ccccc1`, the inhibition was -7.04%.
The figure for `O=C1NC2(CCCCC2)N=C1c1ccccc1` is -5.81%.
Turning to `Cc1cc2nc(SCCN3CCOCC3)[nH]c2cc1C`, the inhibition is -0.23%.
To `CC(C)n1c(CN2CCN(Cc3ccccc3)CC2)nc2ccccc21` belongs -8.55%; to `COC(=O)N(C)C[C@@H]1OCc2cnnn2CCCC(=O)N([C@@H](C)CO)C[C@@H]1C`, -7.63%.
In the case of `COc1ccccc1C(=O)Nc1cccc(C(=O)N2CCOCC2)c1`, the inhibition was -6.49%.
Regarding `COc1ccccc1C(=O)N1C(CC(=O)Nc2ccccc2C)C(=O)NC2CCCCC21` (stereo not drawn), the inhibition is -4.18%.
The figure for `CCc1c(Nc2ccccc2C)nc(N)[nH]c1=O` is 0.72%; for `CCc1ccc(-c2nc(SCC(=O)NC3CCCC3)n[nH]2)cc1` it is -6.5%; for `Cc1cccc(C(=O)NCCCN2CCCC2=O)c1` it is -4.45%.
Take `Cc1nc(Nc2ccccc2C)c2cnn(C)c2n1`: the inhibition is -6.74%.
`CC(=O)c1c(C)[nH]c(C(=O)OCC(=O)Nc2cc(S(=O)(=O)N3CCCCC3)ccc2C)c1C`: the inhibition is -5.44%.
For the compound `COCCNC(=O)C(c1ccc(O)cc1)N(C(=O)CCC(=O)Nc1nccs1)c1ccc(C)cc1` (stereo not drawn), the inhibition is 0.09%.
To `O=c1c2ccccc2c(-c2ccccc2)nn1Cc1ccccc1` belongs -4.2%.
As for `CC1CCN(S(=O)(=O)c2ccc(S(=O)(=O)NCc3ccco3)cc2)CC1`, the inhibition was 0.59%.
As to `Cc1ccc(-c2cn(S(=O)(=O)c3cccc([N+](=O)[O-])c3)nc2N)cc1`, the inhibition was -5.96%.
To `O=C(c1ccc2c(c1)OCO2)N1CCNc2ccccc2C1` belongs -5.39%; to `C=CCSC(CC)(CC)C(N)=O`, 2%; to `FC(F)(F)c1cnc(Oc2ccccc2-c2nnc(-c3ccc(Cl)cc3)o2)c(Cl)c1`, -5.48%.
To `Nc1nc(NCC(=O)O)nc(N2CCCCCC2)c1[N+](=O)[O-]` belongs 0.65%; to `COCCCN(C(=S)Nc1c(C)cc(C)cc1C)C(C)c1ccncc1` (stereo not drawn), -0.82%.
Turning to `O=S1(=O)c2ccc(Br)cc2OC[C@H](Cc2ccccc2)N1Cc1cn(Cc2ccccc2)nn1`, the inhibition was 1.8%.
In the case of `Cc1cc(NC(=O)COn2nnc3ccccc32)no1`, the inhibition is -0.28%.
